Reference: PubChem BioAssay AID435003 (Sanford-Burnham Center for Chemical Genomics, 2010)
The campaign covered roughly 330,000 compounds. About 1,700 (0.52%) were called active. This excerpt belongs to a sample that is enriched for actives. Values without a mark were called inactive. No stated cut-off is given here; in the data, active means inhibition above about 50%; inactive means the rest.

experiment: inhibitors of induced NF-kB luciferase reporter, primary screen, TCR NF-kB activation inhibitor project, cell-based, luminescence, uHTS (AID 435003); conditions: at 4 µM, stronger effect = higher value; NF-kB luciferase reporter unless noted

SMILES	inhibition
c1ccc(C2NCc3ccccc3-n3cccc32)cc1 (stereo not given)	10.4%
C[C@]12CC[C@H](O)C[C@H]1CC[C@@H]1C2CC[C@]2(C)[C@@H](C3=CC(=O)OC3)[C@@H](O)C[C@]12O (stereo not given in full)	79.5% [Jurkat, PMA/ionomycin-induced NF-kB luciferase reporter] (active)
CCOc1ccc(-c2cc(C)[n+](CCN(CC)CC)c(-c3ccc(OCC)cc3)c2)cc1	72.8% (active)
O=C(c1cc2nc(-c3ccccc3)cc(-c3ccccc3)n2n1)N1CCC2(CC1)OCCO2	-2.97%
CN1CCN(/N=C/c2c[nH]c3ccccc23)CC1	-15.1%
CCCCCCCCCCCCn1ccc(=N)cc1	94.2% (active)
CCOC(=O)C1(Cc2ccc(Cl)cc2)CCN(C(C)CCn2cccn2)CC1 (stereo not given)	-3.65%
O=C(CCNS(=O)(=O)c1ccccc1)Nc1ccc(Cl)cc1C(=O)c1ccccc1	-5.78%
O=C(NCC(c1cccnc1)N1CCN(c2ccccc2)CC1)Oc1ccccc1 (stereo not given)	10.4%
CN1CCc2cc3c(cc2[C@H]1[C@@H]1OC(=O)c2c1ccc1c2OCO1)OCO3	5.76% [Jurkat, PMA/ionomycin-induced NF-kB luciferase reporter]
Cc1cc2ccccn2c1C(C[N+](=O)[O-])c1c(F)cccc1Cl (stereo not given)	71.3% (active)
CCN(CC)P(=O)(Oc1cccc(C)c1)N(CC)CC	4.24%
CNC(=O)O/N=C(\N)Cc1csc2ccc(Cl)cc12	-0.793%
COc1ccccc1C1=NCc2nnc(CSC)n2-c2ccc(Cl)cc21	-5.97%
Cc1nn(Cc2ccccc2Cl)c(Cl)c1C(=O)OC(C(=O)NC(N)=O)C(C)C (stereo not given)	11.3%
C[C@]12CCC3C(CC[C@H]4C[C@@H](O)CC[C@]34C)C1C[C@@H](O)[C@H]2O (stereo not given in full)	-3.46%
COC(=O)[C@@H]1C(OC(=O)c2ccccc2)CC2CCC1N2C (stereo not given in full)	-16.7%
COc1ccc(N2C(=O)/C(=C/c3ccco3)C(=O)NC2=S)cc1	1.64%
Cc1cc(N2C(=O)C3CCCN3C2c2ccc(Cl)c(Cl)c2)no1 (stereo not given)	-12.8%
C[C@]12CCC3C(CC[C@H]4C[C@@H](O)CC[C@]34C)C1CC[C@@H]2O (stereo not given in full)	10.7%
